Several values for one entry are separate records, joined by “and”; a condition that tells them apart may be missing. Identical values can stand only once. The panel holds about 83,000 compounds, 20% with a hit somewhere; the sample as a whole holds those more often.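 Note: values are percent growth. 100 is the growth of untreated cells, values between 100 and 0 indicate rising inhibition; between -100 and 0 indicates cell death.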 Unmarked numbers belong to inactive results. Activity calls are given as the source filed them. The calls were made as follows: active = growth percent below 10; inactive = the rest.

The subject of the test is HL-60(TB) leukemia. The experiment in a line: NCI-60 one-dose screen, 48 h (100 = growth as untreated, 0 = no growth, -100 = all killed). Particulars: 10 µM unless noted.
For `CCN(CC)c1ccc(NC(C(=O)c2ccccc2)c2ccccc2)cc1` (stereo not given), the growth is 65.5%.
The figure for `CCCC(O)Cn1ncc(C(=O)OCC)c1NC(=O)NCc1ccccc1F` (stereo not given) is 81.6%; for `O=S(=O)(Nc1ncccn1)c1ccc(NC2Nc3nc4ccccc4nc3S2)cc1` (stereo not given) it is 101%; for `COc1ccc(-n2c(-c3ccccc3)c(-c3ccccc3)c3c(SCC(=O)N/N=C/c4ccc(Cl)cc4)ncnc32)cc1` it is 103%.
The figure for `COc1c(Cl)cc(Cl)c2ccc(C=C3C(=O)NC(=S)NC3=O)nc12` is 102%.
Take `CN(C=O)c1ccccc1`: the growth was 101%.
Take `O=C(O)CNC(=O)C1(N2C(=O)c3ccccc3C2=O)CCCC1`: the growth was 90.6%.
Take `O=C(Nc1cccc(Cl)c1)c1cc(Cl)ccc1O`: the growth was -32.4% (active).
The result for `Cc1cccc([N+](=O)[O-])c1Cl` reads 115%; that for `Clc1ccc(C(Cn2ccnc2)OCc2ccsc2Cl)c(Cl)c1` (stereo not given), 6.05% (active).
The result for `CC(=O)c1cccc(NS(=O)(=O)c2cccc(C(=O)Nc3ccc(Br)cc3)c2)c1` reads 48.7% [25 µM]; that for `Cc1ccncc1NC=O`, 105%.
`CCOc1c(C#N)c2c(N)ncnc2n1C1OC(CO)C(O)C1O` (stereo not given): the growth is 2.98% (active).
The figure for `COc1ccc(-c2nc(N)ncc2Oc2ccccc2OC)c(O)c1` is -21.8% (active); for `COc1ccc(-c2c(-c3nc4ccc(N5CCOCC5)cc4[nH]3)[nH]c(C)c2C(C)=O)cc1` it is 4.22% (active); for `COc1cccc(-c2nn(-c3ccccc3)cc2-c2ccnc(NCCNS(=O)(=O)c3cccc(F)c3)c2)c1` it is 5.83% (active).
The result for `C=C(C)[C@@H]1CC[C@]2(C(=O)OCCCC[P+](c3ccccc3)(c3ccccc3)c3ccccc3)CC[C@]3(C)[C@H](CC[C@@H]4[C@@]5(C)CC[C@H](OC(=O)C(Cl)Cl)C(C)(C)[C@@H]5CC[C@]43C)[C@@H]12` reads -49.9% (active); that for `COC(=O)c1cc(-c2ccc(C)cc2)n(C(=O)CSc2nc3sc(C(N)=O)c(C)c3c(=O)n2Cc2ccccc2)n1`, 106%; that for `Cc1ccc2c(c1)C(=O)/C(=C\Nc1ccc(C(N)=O)cc1)C(O)O2` (stereo not given), 130%.
The figure for `Cn1cc(-c2csc(-c3ccc(Cl)cc3)n2)c2cccnc21` is 7.96% [100 µM] (active); for `C=C1C(=O)O[C@H]2[C@H]1CC/C(COC(=O)N[C@H]1C[C@H](O[C@H]3C[C@](O)(C(=O)CO)Cc4c(O)c5c(c(O)c43)C(=O)c3c(OC)cccc3C5=O)O[C@@H](C)[C@H]1O)=C\CC[C@@]1(C)O[C@@H]21` it is -31.2% (active); for `CC(=O)/C(=C\c1c(-c2ccccc2)[nH]c2ccccc12)S(=O)(=O)c1ccccc1` it is -68.4% (active).
`N#Cc1c(-c2ccccc2)cc(-c2ccccc2)n(CCCC(=O)Nc2ccccc2N)c1=O`: the growth was 21.5%.
The result for `O=c1oc2cc(OS(=O)(=O)c3ccccc3)c(Cl)cc2c2c1CCCCCC2` reads 87.6%; that for `O=S(=O)(Nc1ccc(-c2nc(-c3cccc(OCCN4CCOCC4)c3)c(-c3ccnc(Br)c3)[nH]2)cc1)c1ccccc1`, -2.01% (active); that for `Cc1cc(C)n(Cc2cc(C(C)(C)C)cc(C(C)(C)C)c2)c(=O)c1C#N`, 100%.
The figure for `O=C1CSC(=S)N1Cc1cccnc1` is 13.8%; for `O=C1c2cccnc2-c2nccc3c2c1nc1cc(Br)ccc13` it is -68.1% (active) and -56.3% (active).
`N=c1ccc2nc3c(cc(N)c4ccccc43)oc-2c1`: the growth is -48.4% (active).
The figure for `COc1ccc2c(c1)NC1=C(C(=O)OC1)C2c1cc(OC)c2c(c1)OCO2` (stereo not given) is 0.722% (active); for `CCOC(=O)c1sc2ncnc(Nc3ccc(NC(=O)Nc4ccc(Cl)cc4)cc3)c2c1C` it is 91.4%; for `CC(Oc1ccc(C(=O)NS(=O)(=O)C(C)(C)C)cc1C(F)(F)F)c1ccc(Oc2ccccc2)cn1` (stereo not given) it is 72.2%.
With `CC1(C)CC2(C)CC(=O)C1C(C(=O)O)C2C(=O)O` (stereo not given), the growth was 97.9%.
Regarding `COc1cc(C2=NN(C=O)C(c3cccc(Nc4ccnc5cc(C(F)(F)F)ccc45)c3)C2)cc(OC)c1OC` (stereo not given), the growth is 8.02% (active).
The figure for `CCN(CC)CCCC(C)N(Cc1ccccc1)CC(O)c1ccc(Cl)cc1` (stereo not given) is 101% and 106%; for `C=C(C)[C@@H]1CC[C@]2(C)[C@H](CC=C3[C@@H]4[C@@H](C)[C@H](C)CC[C@]4(C(N)=O)CC[C@]32C)[C@@]1(C)CCC#N` it is -28.7% [100 µM] (active); for `Cn1c(-c2ccc(Br)cc2)c(O)c(=O)c2c(F)cccc21` it is 122%.
The result for `NC(=S)Cc1ccccc1` reads 99.1%.
Take `COc1ccc(/C=N/NC(=O)CCN2c3ccccc3Sc3ccccc32)cc1`: the growth was 82%.
Regarding `S=c1ssnc1-c1ccccn1`, the growth was -43.5% (active).

These data come from PubChem BioAssay (NCI).
